Source: ChEMBL document CHEMBL3988442, “University of Dundee, Small-Polar-MMV Screening Library” (2021)
For some assays here: Entries with a potency or affinity are not part of this list.

Columns and labels:
Design in all cases: scale not given: direction of the effect not stated beside the values
[1] = biological target: Protein translocase subunit SecA (Escherichia coli (strain K12)) (UniProt P10408); assay: Assay to Identify E. coli SecA ATPase Inhibitors; type: functional; details: 30 µM
[2] = biological target: T1, Ubiquitin-activating enzyme e1, putative (Leishmania donovani (strain BPK282A1)) (UniProt E9BSI1); assay: Leishmania donovani Ubiquitin Activating Enzyme (LdE1); type: functional; details: 30 µM
T1 sequence (whole entry): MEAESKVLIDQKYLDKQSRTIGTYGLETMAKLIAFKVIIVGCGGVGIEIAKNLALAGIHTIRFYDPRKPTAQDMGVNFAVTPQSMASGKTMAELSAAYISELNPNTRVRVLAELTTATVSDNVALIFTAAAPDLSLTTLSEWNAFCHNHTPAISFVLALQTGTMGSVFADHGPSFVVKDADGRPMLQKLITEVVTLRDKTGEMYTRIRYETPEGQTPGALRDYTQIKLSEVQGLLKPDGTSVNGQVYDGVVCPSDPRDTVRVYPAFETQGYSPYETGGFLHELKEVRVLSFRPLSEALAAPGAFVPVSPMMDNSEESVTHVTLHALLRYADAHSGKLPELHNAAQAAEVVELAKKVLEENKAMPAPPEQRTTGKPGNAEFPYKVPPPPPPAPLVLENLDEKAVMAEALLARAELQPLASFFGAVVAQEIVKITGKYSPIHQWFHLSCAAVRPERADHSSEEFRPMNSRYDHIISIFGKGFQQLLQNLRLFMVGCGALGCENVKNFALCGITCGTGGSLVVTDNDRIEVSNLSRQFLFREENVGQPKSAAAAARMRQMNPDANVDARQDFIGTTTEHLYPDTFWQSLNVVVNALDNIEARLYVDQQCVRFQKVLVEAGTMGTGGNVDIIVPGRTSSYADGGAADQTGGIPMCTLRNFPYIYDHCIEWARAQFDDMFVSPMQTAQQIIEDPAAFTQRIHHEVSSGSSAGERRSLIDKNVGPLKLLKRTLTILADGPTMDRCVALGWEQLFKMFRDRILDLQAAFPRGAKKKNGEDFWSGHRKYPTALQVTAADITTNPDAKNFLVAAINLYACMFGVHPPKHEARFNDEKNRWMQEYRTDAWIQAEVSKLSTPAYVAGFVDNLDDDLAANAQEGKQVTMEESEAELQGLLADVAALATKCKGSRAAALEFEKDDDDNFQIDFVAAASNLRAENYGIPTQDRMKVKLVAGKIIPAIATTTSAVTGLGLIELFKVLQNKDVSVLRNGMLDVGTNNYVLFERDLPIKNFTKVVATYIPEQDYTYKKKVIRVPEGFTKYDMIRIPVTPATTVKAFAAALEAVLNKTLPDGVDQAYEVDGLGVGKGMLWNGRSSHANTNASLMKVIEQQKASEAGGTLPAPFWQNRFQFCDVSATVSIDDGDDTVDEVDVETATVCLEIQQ

[3] = biological target: AMP-activated protein kinase, AMPK (Homo sapiens) (UniProt P54646+O43741+P54619+Q9UGJ0+Q9Y478+Q13131+Q9UGI9); assay: AMP-dependent Kinase enzyme assay. An in vitro enzyme assay that detects ADP turnover that is directly proportional to AMPK activity. This uses naive AMPK that is activated during the assay with MK-8722; type: functional; details: 30 µM
[4] = biological target: Sialic acid-binding Ig-like lectin 9 (Homo sapiens) (UniProt Q9Y336); assay: Hs-Siglec9 ALPHAscreen SOP 20170721; details: 10 µM
Trypanosoma cruzi = assay: Trypanosoma cruzi phosphomannomutase and mannose-1-phosphate guanylyltransferase assay; type: functional; details: 10 µM
[5] = biological target: T2, Arginase-2, mitochondrial (Homo sapiens) (UniProt P78540); assay: in vitro enzyme assay to detect the production of urea directly proportional to the activity of Arginase II; type: functional; details: 33.3 µM; note: in the data most compounds retested in dose-response had high values
T2 sequence (whole entry): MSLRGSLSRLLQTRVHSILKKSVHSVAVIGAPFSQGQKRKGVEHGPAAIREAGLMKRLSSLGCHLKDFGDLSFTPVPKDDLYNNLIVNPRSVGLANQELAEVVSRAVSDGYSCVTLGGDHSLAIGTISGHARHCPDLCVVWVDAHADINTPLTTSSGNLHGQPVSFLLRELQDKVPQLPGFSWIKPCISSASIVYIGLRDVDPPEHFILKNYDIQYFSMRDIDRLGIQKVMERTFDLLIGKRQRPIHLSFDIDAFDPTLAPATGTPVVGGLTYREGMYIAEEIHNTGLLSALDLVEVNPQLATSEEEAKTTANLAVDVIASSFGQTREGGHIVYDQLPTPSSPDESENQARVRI

[6] = biological target: T3, Proteasome subunit beta (Trypanosoma cruzi) (UniProt O96673); assay: Trypanosoma cruzi proteasome chymotrypsin-like activity (TcProtChymo) assay.; note: in the data most compounds retested in dose-response had high values; type: functional; details: 9.37 µM
T3 sequence (whole entry): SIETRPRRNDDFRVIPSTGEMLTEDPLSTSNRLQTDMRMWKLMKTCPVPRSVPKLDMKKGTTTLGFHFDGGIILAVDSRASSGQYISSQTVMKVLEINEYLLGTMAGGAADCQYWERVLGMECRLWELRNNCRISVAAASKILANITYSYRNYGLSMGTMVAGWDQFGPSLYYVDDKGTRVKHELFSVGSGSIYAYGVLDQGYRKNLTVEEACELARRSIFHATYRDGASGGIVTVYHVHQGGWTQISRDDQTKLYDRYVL

Homo sapiens = species: Homo sapiens; assay: To identify inhibition of the IFN signalling (Jak-Stat) pathway via expression of an eGFP reporter gene under the control of an IFN-stimulated response element (ISRE) containing MxA promoter.; type: functional; details: 30 µM
[7] = biological target: T4, Tyrosyl-tRNA synthetase, putative (Trypanosoma cruzi (strain CL Brener)) (UniProt Q4DSP6); assay: Trypanosoma cruzi tyrosyl tRNA synthetase (TcYRS) _High Tyrosine SOP; type: functional; details: 30 µM; note: in the data most compounds retested in dose-response had high values
T4 sequence (whole entry): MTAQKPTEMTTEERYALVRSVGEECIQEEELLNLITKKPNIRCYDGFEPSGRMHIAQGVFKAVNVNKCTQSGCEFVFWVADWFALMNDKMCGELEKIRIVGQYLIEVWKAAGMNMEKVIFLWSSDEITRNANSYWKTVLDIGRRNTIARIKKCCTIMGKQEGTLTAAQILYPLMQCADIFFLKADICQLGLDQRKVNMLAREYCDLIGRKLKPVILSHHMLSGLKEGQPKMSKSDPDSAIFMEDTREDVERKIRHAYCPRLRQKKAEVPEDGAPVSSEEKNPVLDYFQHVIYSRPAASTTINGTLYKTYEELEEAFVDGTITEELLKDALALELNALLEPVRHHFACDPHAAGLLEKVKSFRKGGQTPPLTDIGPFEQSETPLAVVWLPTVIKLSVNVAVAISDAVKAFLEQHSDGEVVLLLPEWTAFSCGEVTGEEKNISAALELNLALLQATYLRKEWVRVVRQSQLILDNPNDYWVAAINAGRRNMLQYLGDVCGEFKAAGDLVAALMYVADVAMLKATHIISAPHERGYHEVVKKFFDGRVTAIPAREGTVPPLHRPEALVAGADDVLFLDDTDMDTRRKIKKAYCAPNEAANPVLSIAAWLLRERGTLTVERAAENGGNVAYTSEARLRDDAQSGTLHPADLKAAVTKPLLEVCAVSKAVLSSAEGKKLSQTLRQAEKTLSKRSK

[8] = biological target: T4, Tyrosyl-tRNA synthetase, putative (Trypanosoma cruzi (strain CL Brener)); assay: Trypanosoma cruzi tyrosyl tRNA synthetase (TcYRS) SOP; type: functional; details: 30 µM
[9] = biological target: Chromo domain-containing protein 1 (Saccharomyces cerevisiae (strain ATCC 204508 / S288c) (Baker's yeast)) (UniProt P32657); assay: ScCHD-1 Enzyme Inhibition Assay; type: functional; details: 30 µM; note: in the data most compounds retested in dose-response had high values
Chromo domain-containing protein 1 (Saccharomyces cerevisiae (strain ATCC 204508 / S288c) (Baker's yeast)), sequence (P32657 whole entry, the tested form may be a part): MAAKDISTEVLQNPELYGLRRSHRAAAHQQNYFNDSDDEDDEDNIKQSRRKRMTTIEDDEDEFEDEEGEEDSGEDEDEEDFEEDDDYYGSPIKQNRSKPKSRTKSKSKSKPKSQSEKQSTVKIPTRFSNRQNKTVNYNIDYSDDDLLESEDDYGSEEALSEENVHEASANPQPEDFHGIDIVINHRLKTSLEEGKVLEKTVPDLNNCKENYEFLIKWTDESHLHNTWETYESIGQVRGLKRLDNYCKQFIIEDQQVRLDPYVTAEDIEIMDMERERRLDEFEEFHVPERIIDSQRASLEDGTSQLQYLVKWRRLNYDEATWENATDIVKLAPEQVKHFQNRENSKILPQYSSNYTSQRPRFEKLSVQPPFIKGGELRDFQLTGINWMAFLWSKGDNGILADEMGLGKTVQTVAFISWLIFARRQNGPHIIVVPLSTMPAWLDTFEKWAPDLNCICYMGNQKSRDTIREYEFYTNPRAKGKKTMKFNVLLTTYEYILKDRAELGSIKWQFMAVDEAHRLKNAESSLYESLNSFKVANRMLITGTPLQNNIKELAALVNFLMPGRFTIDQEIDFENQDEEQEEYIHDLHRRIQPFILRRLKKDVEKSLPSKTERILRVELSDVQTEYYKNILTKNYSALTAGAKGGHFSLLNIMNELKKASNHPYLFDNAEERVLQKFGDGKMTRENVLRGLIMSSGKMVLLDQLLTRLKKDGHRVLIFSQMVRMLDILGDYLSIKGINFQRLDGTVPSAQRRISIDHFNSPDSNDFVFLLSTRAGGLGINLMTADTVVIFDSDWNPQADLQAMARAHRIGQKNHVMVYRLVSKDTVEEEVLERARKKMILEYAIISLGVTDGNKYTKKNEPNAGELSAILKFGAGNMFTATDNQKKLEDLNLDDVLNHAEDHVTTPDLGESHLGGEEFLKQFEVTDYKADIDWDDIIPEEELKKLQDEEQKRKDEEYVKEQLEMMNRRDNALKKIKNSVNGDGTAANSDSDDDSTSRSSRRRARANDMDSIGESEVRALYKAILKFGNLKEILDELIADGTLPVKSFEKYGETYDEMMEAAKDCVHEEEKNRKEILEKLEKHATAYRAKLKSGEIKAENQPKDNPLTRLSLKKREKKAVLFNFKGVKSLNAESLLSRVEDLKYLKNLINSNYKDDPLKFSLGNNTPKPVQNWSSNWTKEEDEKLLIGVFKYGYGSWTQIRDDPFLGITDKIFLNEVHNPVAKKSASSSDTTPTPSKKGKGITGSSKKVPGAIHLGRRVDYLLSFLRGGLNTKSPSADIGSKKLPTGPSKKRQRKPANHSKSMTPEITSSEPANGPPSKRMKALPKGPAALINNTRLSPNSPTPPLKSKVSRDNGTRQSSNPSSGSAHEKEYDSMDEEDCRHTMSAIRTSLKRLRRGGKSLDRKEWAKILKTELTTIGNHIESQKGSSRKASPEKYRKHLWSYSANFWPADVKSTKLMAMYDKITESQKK

Protein translocase subunit SecA (Escherichia coli (strain K12)), sequence (P10408 whole entry): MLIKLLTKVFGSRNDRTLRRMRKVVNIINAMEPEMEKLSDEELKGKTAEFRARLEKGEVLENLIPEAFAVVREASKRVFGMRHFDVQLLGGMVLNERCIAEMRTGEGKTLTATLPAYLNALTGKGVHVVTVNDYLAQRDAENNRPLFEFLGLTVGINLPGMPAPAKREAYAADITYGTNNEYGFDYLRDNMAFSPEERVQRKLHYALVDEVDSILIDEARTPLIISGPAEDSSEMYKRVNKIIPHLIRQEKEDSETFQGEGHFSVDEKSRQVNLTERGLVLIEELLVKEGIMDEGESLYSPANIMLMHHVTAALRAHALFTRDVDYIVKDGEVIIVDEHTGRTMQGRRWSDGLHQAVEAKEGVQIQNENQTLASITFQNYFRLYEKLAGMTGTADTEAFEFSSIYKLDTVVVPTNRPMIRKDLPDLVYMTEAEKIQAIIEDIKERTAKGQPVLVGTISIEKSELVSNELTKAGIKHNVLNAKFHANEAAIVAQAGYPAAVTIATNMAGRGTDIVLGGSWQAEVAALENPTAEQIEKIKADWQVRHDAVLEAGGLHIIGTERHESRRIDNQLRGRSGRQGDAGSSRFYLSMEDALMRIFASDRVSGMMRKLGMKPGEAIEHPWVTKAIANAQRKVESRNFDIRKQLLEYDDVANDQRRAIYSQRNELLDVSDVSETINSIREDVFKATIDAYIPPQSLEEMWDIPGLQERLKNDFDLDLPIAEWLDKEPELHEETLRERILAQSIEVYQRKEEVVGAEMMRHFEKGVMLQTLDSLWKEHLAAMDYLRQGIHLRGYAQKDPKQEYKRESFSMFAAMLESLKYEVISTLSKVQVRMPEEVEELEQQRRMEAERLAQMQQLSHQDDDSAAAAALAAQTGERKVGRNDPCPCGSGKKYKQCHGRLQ
Sialic acid-binding Ig-like lectin 9 (Homo sapiens), sequence (Q9Y336 whole entry): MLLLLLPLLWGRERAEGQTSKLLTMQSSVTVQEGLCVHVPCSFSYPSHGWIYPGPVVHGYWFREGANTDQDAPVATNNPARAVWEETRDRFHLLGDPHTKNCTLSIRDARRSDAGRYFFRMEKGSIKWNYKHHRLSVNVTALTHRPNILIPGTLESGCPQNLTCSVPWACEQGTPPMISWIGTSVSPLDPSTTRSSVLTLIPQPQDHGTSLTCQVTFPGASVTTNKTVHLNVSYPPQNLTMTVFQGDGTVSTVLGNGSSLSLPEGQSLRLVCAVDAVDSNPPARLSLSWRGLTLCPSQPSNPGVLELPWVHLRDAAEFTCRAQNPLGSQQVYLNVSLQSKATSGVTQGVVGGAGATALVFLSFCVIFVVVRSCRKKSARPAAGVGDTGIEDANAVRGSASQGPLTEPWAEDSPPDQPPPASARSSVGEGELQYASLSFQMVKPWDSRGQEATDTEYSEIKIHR

SMILES	Percent Effect [1] [%]	Percent Effect [2] [%]	Percent Effect [3] [%]	Percent Effect [4] [%]	Percent Effect (Trypanosoma cruzi) [%]	Percent Effect [5] [%]	Percent Effect [6] [%]	Percent Effect (Homo sapiens) [%]	Percent Effect [7] [%]	Percent Effect [8] [%]	Percent Effect [9] [%]
Cc1cc(CNC(=O)N2CCCN(Cc3ccccc3)CC2)no1	-3.91	12.7	-1.73	0.846	-5.38	-2.66	10.7	18.1	2.46	11.4	-4.24
O=C(c1ccc[nH]1)N1CCC2(CC1)C(=O)Nc1ccccc12	-3.56	16.2	-2.52	18	6.35	4.22	10.7	-3.84	5.38	23.5	-5.84
CC(C)C(=O)NCC(=O)N(C)C1CCCN(CCc2ccccc2)C1 (stereo not given)	-2.17	10.8	0.942	15.5	4.25	-0.952	11.9	-0.751	3.7	4.88	-5.28
Cc1cc(CN2CCN(CCOc3cccc(C#N)c3)CC2)no1	-2.32	15.8	-0.384	-11.5	-1.4	1.44	10.6	3.18	5.42	23.5	-5.93
Cc1ncc2c(n1)CN(CC(=O)Nc1ccncc1)CC2	-2.13	15.8	-33.9	3.22	4.01	-1.44	6.85	17.2	15.3	23.5	-7.12
CC(NCC1=Cc2cc(Cl)ccc2OC1)c1nnc2n1CCCC2 (stereo not given)	-3.07	-2.7	3.91	2.75	-0.195	1.67	9.38	-10.3	4.95	1.22	-3.29
COc1ccccc1OCc1cc(C(=O)N2C[C@H](O)[C@@H](N(C)C)C2)n[nH]1	-3.86	6.94	0.606	-3.31	-1.46	0.442	11.9	9.72	2.1	2.56	-2.07
COc1cccc(N2CCN(CC(O)c3cc(C)ccc3C)CC2)c1 (stereo not given)	-1.87	10.5	-6.71	-9.14	-8.67	2.37	18.5	-5.38	7.45	7.79	-5.09
CN(C)CCN1CCC2(CC1)CN(c1cccnc1)C(=O)CO2	-2.58	10.8	0.668	-8.57	-5.18	2.23	24.4	12.1	4.32	10.3	-2.65
Cc1nc(CN2CCN(C(=O)COCc3ccccc3)CC2)no1	-3.03	5.41	-6.7	10.7	5.96	0.744	9.19	-1.99	-2.15	3.7	-7.9
